Laboratory results taken from the supplement of paper PMC12282887.
± gives the standard deviation of the averaged measurements.

What was measured:
Assay in all cases: promoter activity interaction Z-score (Lux/OD deviation from empty-vector control); higher = stronger promoter induction by the compound
[1] = system: E. coli BW25113 acrABp lux reporter
In short: (§1)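 At 37°C, E. coli BW25113 reporter cultures in 40 µl LB Lennox in 384-well plates were read for OD600 and luminescence every 30 min for 12 h. Windows were 0–8 h for wild type and 1–9 h for deletion strains, and wells under 10% of the median growth value were removed. The score is the Z-transformed residual of growth-normalised luminescence against a control fit.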

[2] = system: E. coli BW25113 micFp lux reporter
In short: as §1

[3] = system: E. coli BW25113 ompFp lux reporter
In short: as §1

[4] = system: E. coli BW25113 robp lux reporter
In short: as §1

[5] = system: E. coli BW25113 soxSp lux reporter
In short: as §1

[6] = system: E. coli BW25113 tolCp lux reporter
In short: as §1

[7] = 20.7 µg/ml, genetic background: wild type
[8] = 20.7 µg/ml, genetic background: ΔmarA
[9] = 20.7 µg/ml, genetic background: Δrob
[10] = 20.7 µg/ml, genetic background: ΔsoxS
[11] = 41.4 µg/ml, genetic background: wild type
[12] = 41.4 µg/ml, genetic background: ΔmarA
[13] = 41.4 µg/ml, genetic background: Δrob
[14] = 41.4 µg/ml, genetic background: ΔsoxS
[15] = 82.8 µg/ml, genetic background: wild type
[16] = 82.8 µg/ml, genetic background: ΔmarA
[17] = 82.8 µg/ml, genetic background: Δrob
[18] = 82.8 µg/ml, genetic background: ΔsoxS
[19] = 165.6 µg/ml, genetic background: wild type
[20] = 165.6 µg/ml, genetic background: ΔmarA
[21] = 165.6 µg/ml, genetic background: Δrob
[22] = 165.6 µg/ml, genetic background: ΔsoxS

For `CN(C)C(=N)NC(=N)N` [Metformin], the “promoter activity interaction Z-score” value [1, 7] was -0.326 ± 0.14, the “promoter activity interaction Z-score” value [1, 8] was 0.815 ± 0.45 and the “promoter activity interaction Z-score” value [1, 9] was -0.31 ± 0.23. For the same compound, the “promoter activity interaction Z-score” value [1, 10] was -0.0221 ± 0.28, the “promoter activity interaction Z-score” value [1, 11] was -0.0908 ± 0.043 and the “promoter activity interaction Z-score” value [1, 12] was 0.174 ± 0.41. The “promoter activity interaction Z-score” value [1, 13] was 0.377 ± 0.017, the “promoter activity interaction Z-score” value [1, 14] was -0.0209 ± 0.61 and the “promoter activity interaction Z-score” value [1, 15] was -0.145 ± 0.14. The “promoter activity interaction Z-score” value [1, 16] was 0.000785 ± 1.4, the “promoter activity interaction Z-score” value [1, 17] was 0.271 ± 0.043 and the “promoter activity interaction Z-score” value [1, 18] was -0.155 ± 0.2. The “promoter activity interaction Z-score” value [1, 19] was -0.249 ± 0.13, the “promoter activity interaction Z-score” value [1, 20] was 0.575 ± 0.81 and the “promoter activity interaction Z-score” value [1, 21] was 0.41 ± 0.17. For the same compound, the “promoter activity interaction Z-score” value [1, 22] was 0.11 ± 0.051, the “promoter activity interaction Z-score” value [2, 7] was -0.368 ± 0.019 and the “promoter activity interaction Z-score” value [2, 8] was -0.0629 ± 0.04. For the same compound, the “promoter activity interaction Z-score” value [2, 9] was -0.153 ± 0.082, the “promoter activity interaction Z-score” value [2, 10] was -0.139 ± 0.14 and the “promoter activity interaction Z-score” value [2, 11] was -0.177 ± 0.23. The “promoter activity interaction Z-score” value [2, 12] was -0.102 ± 0.12, the “promoter activity interaction Z-score” value [2, 13] was -0.0244 ± 0.0094 and the “promoter activity interaction Z-score” value [2, 14] was -0.233 ± 0.015. For the same compound, the “promoter activity interaction Z-score” value [2, 15] was -0.161 ± 0.16, the “promoter activity interaction Z-score” value [2, 16] was -0.0653 ± 0.072 and the “promoter activity interaction Z-score” value [2, 17] was -0.0658 ± 0.068. For the same compound, the “promoter activity interaction Z-score” value [2, 18] was -0.0678 ± 0.068, the “promoter activity interaction Z-score” value [2, 19] was -0.544 ± 0.37 and the “promoter activity interaction Z-score” value [2, 20] was -0.151 ± 0.025. For the same compound, the “promoter activity interaction Z-score” value [2, 21] was -0.0629 ± 0.08, the “promoter activity interaction Z-score” value [2, 22] was -0.000873 ± 0.19 and the “promoter activity interaction Z-score” value [3, 7] was -0.191 ± 0.037. The “promoter activity interaction Z-score” value [3, 8] was 0.332 ± 0.047, the “promoter activity interaction Z-score” value [3, 9] was -0.324 ± 0.2 and the “promoter activity interaction Z-score” value [3, 10] was -0.0538 ± 0.13. For the same compound, the “promoter activity interaction Z-score” value [3, 11] was -0.037 ± 0.014, the “promoter activity interaction Z-score” value [3, 12] was -0.125 ± 0.2 and the “promoter activity interaction Z-score” value [3, 13] was 0.267 ± 0.2. For the same compound, the “promoter activity interaction Z-score” value [3, 14] was 0.0362 ± 0.37, the “promoter activity interaction Z-score” value [3, 15] was 0.036 ± 0.056 and the “promoter activity interaction Z-score” value [3, 16] was 0.0389 ± 0.14. For the same compound, the “promoter activity interaction Z-score” value [3, 17] was 0.322 ± 0.37, the “promoter activity interaction Z-score” value [3, 18] was 0.0576 ± 0.088 and the “promoter activity interaction Z-score” value [3, 19] was -0.153 ± 0.11. The “promoter activity interaction Z-score” value [3, 20] was 0.766 ± 0.041, the “promoter activity interaction Z-score” value [3, 21] was 0.44 ± 0.62 and the “promoter activity interaction Z-score” value [3, 22] was 0.813 ± 0.41. The “promoter activity interaction Z-score” value [4, 7] was 0.282 ± 0.18, the “promoter activity interaction Z-score” value [4, 8] was 0.497 ± 0.0053 and the “promoter activity interaction Z-score” value [4, 9] was -0.187 ± 0.91. For the same compound, the “promoter activity interaction Z-score” value [4, 10] was 0.397 ± 1.1, the “promoter activity interaction Z-score” value [4, 11] was -0.109 ± 0.24 and the “promoter activity interaction Z-score” value [4, 12] was 0.171 ± 0.31. The “promoter activity interaction Z-score” value [4, 13] was 0.416 ± 0.36, the “promoter activity interaction Z-score” value [4, 14] was 0.638 ± 1.1 and the “promoter activity interaction Z-score” value [4, 15] was 0.336 ± 0.065. For the same compound, the “promoter activity interaction Z-score” value [4, 16] was 0.0784 ± 0.21, the “promoter activity interaction Z-score” value [4, 17] was 0.39 ± 0.41 and the “promoter activity interaction Z-score” value [4, 18] was 0.405 ± 0.19. The “promoter activity interaction Z-score” value [4, 19] was -0.305 ± 0.39, the “promoter activity interaction Z-score” value [4, 20] was 0.28 ± 0.035 and the “promoter activity interaction Z-score” value [4, 21] was 0.519 ± 0.11. The “promoter activity interaction Z-score” value [4, 22] was 0.649 ± 0.18, the “promoter activity interaction Z-score” value [5, 7] was -0.232 ± 0.14 and the “promoter activity interaction Z-score” value [5, 8] was 0.132 ± 0.02. The “promoter activity interaction Z-score” value [5, 9] was -0.07 ± 0.0035, the “promoter activity interaction Z-score” value [5, 10] was 0.26 ± 0.056 and the “promoter activity interaction Z-score” value [5, 11] was -0.046 ± 0.095. For the same compound, the “promoter activity interaction Z-score” value [5, 12] was 0.0673 ± 0.055, the “promoter activity interaction Z-score” value [5, 13] was 0.0305 ± 0.041 and the “promoter activity interaction Z-score” value [5, 14] was 0.0287 ± 0.19. The “promoter activity interaction Z-score” value [5, 15] was 0.0138 ± 0.19, the “promoter activity interaction Z-score” value [5, 16] was -0.0135 ± 0.017 and the “promoter activity interaction Z-score” value [5, 17] was 0.0262 ± 0.22. The “promoter activity interaction Z-score” value [5, 18] was -0.0818 ± 0.083, the “promoter activity interaction Z-score” value [5, 19] was -0.199 ± 0.039 and the “promoter activity interaction Z-score” value [5, 20] was -0.0313 ± 0.093. For the same compound, the “promoter activity interaction Z-score” value [5, 21] was -0.191 ± 0.24, the “promoter activity interaction Z-score” value [5, 22] was 0.0168 ± 0.089 and the “promoter activity interaction Z-score” value [6, 7] was -0.594 ± 0.2. The “promoter activity interaction Z-score” value [6, 8] was 1.15 ± 1.7, the “promoter activity interaction Z-score” value [6, 9] was -0.505 ± 0.25 and the “promoter activity interaction Z-score” value [6, 10] was -0.306 ± 0.74. The “promoter activity interaction Z-score” value [6, 11] was -0.0152 ± 1.1, the “promoter activity interaction Z-score” value [6, 12] was -0.186 ± 1 and the “promoter activity interaction Z-score” value [6, 13] was 0.0225 ± 0.69. The “promoter activity interaction Z-score” value [6, 14] was -0.32 ± 0.57, the “promoter activity interaction Z-score” value [6, 15] was 0.0793 ± 0.27 and the “promoter activity interaction Z-score” value [6, 16] was 0.276 ± 0.67. For the same compound, the “promoter activity interaction Z-score” value [6, 17] was -0.546 ± 0.36, the “promoter activity interaction Z-score” value [6, 18] was 0.0771 ± 1.1 and the “promoter activity interaction Z-score” value [6, 19] was -0.144 ± 0.74. For the same compound, the “promoter activity interaction Z-score” value [6, 20] was 0.284 ± 1.1, the “promoter activity interaction Z-score” value [6, 21] was -0.698 ± 0.026 and the “promoter activity interaction Z-score” value [6, 22] was 0.3 ± 0.58.
